Structures are written as SMILES. Where “and” joins values, the source holds several entries; their conditions need not be identical. Identical values can stand only once. Some structures have more than one record in an assay (separate samples or runs), and their calls can disagree. Calls of active or inactive are those of the source. How the source made its calls: active means hit-call score of the fitted dose curve at least 0.9, where 1 is the maximum; inactive means score below 0.9.

Details in all cases: mRNA level, 48 h; actives raise or lower the signal
Read-out in test [1]: Cytochrome P450 3A7 (Homo sapiens) (UniProt P24462)
Nature of the test: LTEA_HepaRG_CYP3A7: Life Technologies and Expression Analysis (LTEA) Assay for CYP3A7 using HepaRG (AID 2283492). Summed up:
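Human HepaRG liver cells, 48 h post-plating, switched to serum-free induction medium and exposed in duplicate for 48 h. Dosing: 100 uM top, half-log dilutions, 8 points, 0.5% DMSO vehicle. Read-out: CYP3A7 mRNA, gain or loss fitted against DMSO baseline.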

Read-out in another test: CYP3A5 (gene 1577)
Nature of the test: LTEA_HepaRG_CYP3A5: Life Technologies and Expression Analysis (LTEA) Assay for CYP3A5 using HepaRG (AID 2283493). Summed up: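 mRNA induction or loss of CYP3A5 assessed in HepaRG after 48 h dosing, 100 uM top concentration, duplicate wells; TaqMan qRT-PCR with ACTB, GAPDH, POLR2A normalization; 0.5% DMSO as negative control.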

Read-out in test [2]: Fatty Acid-Binding Protein 1 (FABP1), FABP1 (gene 2168)
The test is described as follows: LTEA_HepaRG_FABP1: Life Technologies and Expression Analysis (LTEA) Assay for Fatty Acid-Binding Protein 1 (FABP1) using HepaRG (AID 2283494). Summed up:
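Differentiated human HepaRG cells exposed 48 h in serum-free induction medium to eight half-log concentrations up to 100 uM (0.5% DMSO), duplicate. FABP1 mRNA by qRT-PCR, normalised to ACTB, GAPDH, POLR2A; bidirectional fitting against DMSO.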

Read-out in test [3]: Cytochrome P450 4A22 (Homo sapiens) (UniProt Q5TCH4)
The test is described as follows: LTEA_HepaRG_CYP4A22: Life Technologies and Expression Analysis (LTEA) Assay for Cytochrome P450 4A22 (CYP4A22) using HepaRG (AID 2283495). Summed up:
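Readout is CYP4A22 transcript induction or loss, quantified by qRT-PCR and normalized to ACTB, GAPDH and POLR2A. Human HepaRG cells receive test chemicals for 48 h at eight half-log concentrations from 100 uM in 0.5% DMSO.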

Read-out in test [4]: Cytochrome P450 7A1 (Homo sapiens) (UniProt P22680)
Nature of the test: LTEA_HepaRG_CYP7A1: Life Technologies and Expression Analysis (LTEA) Assay for Cytochrome P450 7A1 (CYP7A1) using HepaRG (AID 2283496). A digest of the protocol: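 Gene expression endpoint in human HepaRG liver cells treated for 48 h with test chemicals (up to 100 uM, 0.5% DMSO). Values come from bidirectional concentration-response fitting versus DMSO.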

Read-out in test [5]: Glutamate-cysteine ligase catalytic (GCLC), GCLC (gene 2729)
Nature of the test: LTEA_HepaRG_GCLC: Life Technologies and Expression Analysis (LTEA) Assay for Glutamate-cysteine ligase catalytic (GCLC) using HepaRG (AID 2283498). A digest of the protocol:
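Differentiated HepaRG cells exposed 48 h in serum-free induction medium, eight-point half-log series topping at 100 uM in 0.5% DMSO, duplicates. GCLC mRNA by qRT-PCR normalized to ACTB, GAPDH and POLR2A, fitted bidirectionally versus DMSO.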

Read-out in test [6]: growth arrest and DNA damage 45 (GADD45G), GADD45G (gene 10912)
Nature of the test: LTEA_HepaRG_GADD45G: Life Technologies and Expression Analysis (LTEA) Assay for growth arrest and DNA damage 45 (GADD45G) using HepaRG (AID 2283499). A digest of the protocol:
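Gain or loss of GADD45G mRNA, quantified by TaqMan qRT-PCR against three housekeeping genes, is fitted in both directions relative to 0.5% DMSO. Human HepaRG cultures receive test chemical for 48 h at up to 100 uM.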

Read-out in test [7]: Glutamate-cysteine ligase regulatory (GCLM), GCLM (gene 2730)
The test is described as follows: LTEA_HepaRG_GCLM: Life Technologies and Expression Analysis (LTEA) Assay for Glutamate-cysteine ligase regulatory (GCLM) using HepaRG (AID 2283500). Summed up:
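Human liver HepaRG cultures receive test chemicals for 48 hours at up to 100 uM in 0.5% DMSO. GCLM expression is measured by qRT-PCR and analysed for increases or decreases against vehicle.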

Read-out in test [8]: Glutathione S-transferase M3 (GSTM3), GSTM3 (gene 2947)
The test is described as follows: LTEA_HepaRG_GSTM3: Life Technologies and Expression Analysis (LTEA) Assay for Glutathione S-transferase M3 (GSTM3) using HepaRG (AID 2283501). Summed up:
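HepaRG, plated 48 h, then serum-free induction medium; test chemical 48 h, duplicate; 100 uM top, half-log x8, 0.5% DMSO. Read-out: GSTM3 mRNA (TaqMan qRT-PCR, Fluidigm array). Bidirectional fit vs DMSO.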

Read-out in test [9]: Heat shock 70 kDa protein 1 (HSPA1A), gene 3303
The test is described as follows: LTEA_HepaRG_HSPA1A: Life Technologies and Expression Analysis (LTEA) Assay for Heat shock 70 kDa protein 1 (HSPA1A) using HepaRG (AID 2283502). Summed up: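 HSPA1A induction in human HepaRG liver cells is measured after 48 h of chemical treatment (100 uM maximum, 0.5% DMSO vehicle). Expression comes from qRT-PCR normalized to endogenous controls.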

Read-out in test [10]: Hypoxia-inducible factor 1-alpha (Homo sapiens) (UniProt Q16665)
Nature of the test: LTEA_HepaRG_HIF1A: Life Technologies and Expression Analysis (LTEA) Assay for Hypoxia-inducible factor 1 (HIF1A) Trancription factor using HepaRG (AID 2283503).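 Further: HIF1A transcript by TaqMan qRT-PCR normalized to ACTB GAPDH and POLR2A.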 A digest of the protocol:
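HepaRG, 48 h exposure, 8-pt half-log series from 100 uM, 0.5% DMSO vehicle, duplicates. Readout: HIF1A transcript by qRT-PCR (Fluidigm array), housekeeping-normalised. Bidirectional curve fit vs DMSO baseline.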

Read-out in test [11]: 3-Hydroxy-3-Methylglutaryl-CoA Synthase 2 (HMGCS2), HMGCS2 (gene 3158)
Nature of the test: LTEA_HepaRG_HMGCS2: Life Technologies and Expression Analysis (LTEA) Assay for 3-Hydroxy-3-Methylglutaryl-CoA Synthase 2 (HMGCS2) using HepaRG (AID 2283504). A digest of the protocol: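 HepaRG, plated 48 h then switched to serum-free induction media; cmpd 8-pt, max 100 uM, 1/2-log, 0.5% DMSO, n=2, 48 h. HMGCS2 mRNA by Fluidigm TaqMan qRT-PCR, ACTB/GAPDH/POLR2A norm; bidirectional fit vs DMSO.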

Read-out in another test: HGF (gene 3082)
Nature of the test: LTEA_HepaRG_HGF: Life Technologies and Expression Analysis (LTEA) Assay for Hepatocyte Growth Facto (HGF) using HepaRG (AID 2283505). Summed up: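 Read-out is HGF transcript level by qRT-PCR, normalized to three housekeeping genes, fitted bidirectionally against 0.5% DMSO vehicle. Human HepaRG cells received test chemicals for 48 h at up to 100 uM.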

Read-out in test [12]: Insulin Like Growth Factor 1 (IGF1), IGF1 (gene 3479)
Nature of the test: LTEA_HepaRG_IGF1: Life Technologies and Expression Analysis (LTEA) Assay for Insulin Like Growth Factor 1 (IGF1) using HepaRG (AID 2283506). A digest of the protocol:
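Using human HepaRG liver cells, IGF1 transcript induction or suppression is measured 48 h after dosing across eight concentrations capped at 100 uM. Values derive from bidirectional concentration-response fitting with DMSO as baseline.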

Read-out in test [13]: Intercellular Adhesion Molecule 1 (ICAM1), ICAM1 (gene 3383)
Nature of the test: LTEA_HepaRG_ICAM1: Life Technologies and Expression Analysis (LTEA) Assay for Intercellular Adhesion Molecule 1 (ICAM1) using HepaRG (AID 2283507). Summed up:
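Readout is qRT-PCR mRNA level, normalized to three housekeeping genes and fitted bidirectionally against 0.5% DMSO vehicle. Human HepaRG cultures received compound for 48 h, top concentration 100 uM with half-log dilutions.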

Read-out in test [14]: Insulin-like growth factor-binding protein 1 (IGFBP1), IGFBP1 (gene 3484)
Nature of the test: LTEA_HepaRG_IGFBP1: Life Technologies and Expression Analysis (LTEA) Assay for Insulin-like growth factor-binding protein 1 (IGFBP1) using HepaRG (AID 2283508). Summed up:
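Thawed HepaRG cells are plated for 48 h, switched to serum-free induction medium, then dosed in duplicate for another 48 h (100 uM top, half-log steps). Lysates in RLT go to qRT-PCR, and gain or loss of signal is fitted relative to vehicle.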

Read-out in test [15]: Interleukin 6 (IL6), IL6 (gene 3569)
The test is described as follows: LTEA_HepaRG_IL6: Life Technologies and Expression Analysis (LTEA) Assay for Interleukin 6 (IL6) using HepaRG (AID 2283509). A digest of the protocol:
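HepaRG cells exposed in duplicate for 48 h to eight half-log concentrations, top 100 uM, in 0.5% DMSO serum-free induction medium. mRNA measured by qRT-PCR, normalized to ACTB, GAPDH and POLR2A. Bidirectional fit versus DMSO.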

Read-out in test [16]: Interleukin 6 Receptor (IL6R), IL6R (gene 3570)
The test is described as follows: LTEA_HepaRG_IL6R: Life Technologies and Expression Analysis (LTEA) Assay for Interleukin 6 Receptor (IL6R) using HepaRG (AID 2283510).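 On AC50: TaqMan qRT-PCR signal normalized to ACTB GAPDH and POLR2A housekeeping genes.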 Summed up: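 Concentration-response in human liver HepaRG cells: eight concentrations from 100 uM downward by half-logs, 48 h exposure, 0.5% DMSO vehicle. IL6R mRNA change measured by qRT-PCR and fitted in both directions relative to vehicle.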

Read-out in test [17]: Potassium channel subfamily K member 1 (KCNK1), KCNK1 (gene 3775)
Nature of the test: LTEA_HepaRG_KCNK1: Life Technologies and Expression Analysis (LTEA) Assay for Potassium channel subfamily K member 1 (KCNK1) using HepaRG (AID 2283511). A digest of the protocol: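 Differentiated HepaRG cells, 48 h exposure in serum-free induction medium with 0.5% DMSO; 8 concentrations, half-log from 100 uM, duplicate. KCNK1 mRNA by qRT-PCR, normalized to ACTB, GAPDH, POLR2A; bidirectional fit vs DMSO.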

Hypoxia-inducible factor 1-alpha (Homo sapiens), sequence (Q16665 whole entry, looked up): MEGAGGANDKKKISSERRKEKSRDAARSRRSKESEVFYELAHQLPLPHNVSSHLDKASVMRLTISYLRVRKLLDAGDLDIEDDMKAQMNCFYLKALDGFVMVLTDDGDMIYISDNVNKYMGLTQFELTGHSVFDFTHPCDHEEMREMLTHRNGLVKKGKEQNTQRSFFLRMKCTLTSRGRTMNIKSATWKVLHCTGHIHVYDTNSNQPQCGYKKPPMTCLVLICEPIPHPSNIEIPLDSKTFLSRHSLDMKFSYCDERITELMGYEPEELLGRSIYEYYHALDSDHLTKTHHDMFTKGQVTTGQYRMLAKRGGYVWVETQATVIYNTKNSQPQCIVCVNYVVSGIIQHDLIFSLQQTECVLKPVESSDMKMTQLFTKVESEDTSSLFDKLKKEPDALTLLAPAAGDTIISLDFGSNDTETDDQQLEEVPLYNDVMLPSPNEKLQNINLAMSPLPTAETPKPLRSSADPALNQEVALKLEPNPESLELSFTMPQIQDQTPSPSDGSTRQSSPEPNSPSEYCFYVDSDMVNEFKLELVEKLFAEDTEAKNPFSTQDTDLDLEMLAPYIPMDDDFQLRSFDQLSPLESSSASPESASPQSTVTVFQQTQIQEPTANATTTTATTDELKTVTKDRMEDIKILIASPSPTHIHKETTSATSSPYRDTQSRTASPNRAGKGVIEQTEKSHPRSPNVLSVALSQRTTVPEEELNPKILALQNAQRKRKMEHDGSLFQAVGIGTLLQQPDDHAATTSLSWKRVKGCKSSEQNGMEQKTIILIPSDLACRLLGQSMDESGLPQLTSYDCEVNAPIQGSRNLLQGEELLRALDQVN
Cytochrome P450 3A7 (Homo sapiens), sequence (P24462 whole entry, looked up): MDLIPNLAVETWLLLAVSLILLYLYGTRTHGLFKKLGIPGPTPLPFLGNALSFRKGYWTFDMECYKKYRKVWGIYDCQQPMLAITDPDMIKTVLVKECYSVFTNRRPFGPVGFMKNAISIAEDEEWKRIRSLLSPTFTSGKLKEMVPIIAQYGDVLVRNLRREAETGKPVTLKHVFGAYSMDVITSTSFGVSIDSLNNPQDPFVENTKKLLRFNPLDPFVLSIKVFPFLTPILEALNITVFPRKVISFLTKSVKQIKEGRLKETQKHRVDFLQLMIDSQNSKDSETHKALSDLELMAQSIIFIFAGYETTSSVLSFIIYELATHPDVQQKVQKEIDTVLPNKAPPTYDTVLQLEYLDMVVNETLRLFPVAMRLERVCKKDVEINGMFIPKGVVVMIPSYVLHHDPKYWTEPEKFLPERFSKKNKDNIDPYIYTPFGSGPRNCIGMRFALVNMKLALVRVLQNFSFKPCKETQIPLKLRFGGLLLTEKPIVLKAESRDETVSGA

By AC50 is commonly meant the concentration giving half of the maximal activity seen. Regarding `C#CCN1C(=O)COc2cc(F)c(N3C(=O)C4=C(CCCC4)C3=O)cc21`, the AC50 is 0.97 µM (active) in test [1], 25.4 µM (active) in test [2], 16.1 µM (active) in [3] and 23.5 µM (active) in test [12]. Further, the call (with CYP3A5 (gene 1577); in [4]; in test [5]; in test [6]; in test [7]; in test [8]) was inactive. In addition, the call (in test [9]; in [10]; in test [11]; with HGF (gene 3082); in test [13]; in test [14]) was inactive. Also, the compound was classed as inactive in test [15], in [16] and in [17].
For the compound `CC(C)(C)C(O)C(Oc1ccc(Cl)cc1)n1cncn1` (configuration not stated), the outcome (in the test with CYP3A5 (gene 1577); in test [5]; in test [6]; in test [7]; in test [8]; in [9]) was inactive. For the same compound, the compound was called inactive (in test [10]; in the test with HGF (gene 3082); in test [13]; in [14]; in test [15]; in [16]). Besides, the call in test [17] was inactive. Also, the AC50 in [2] is 50 µM (active) and 21.4 µM (active); in test [3], 12.8 µM (active) and 14.6 µM (active) and 18 µM (active); in [4] it was 8.02 µM (active) and 9.92 µM (active) and 1.24 µM (active); in test [11], 21 µM (active) and 32.8 µM (active) and 21.6 µM (active); in test [12], 16 µM (active) and 23.4 µM (active) and 14.4 µM (active); in test [16] it was 50 µM (active).
For `CCc1ccc(C(=O)NN(C(=O)c2cc(C)cc(C)c2)C(C)(C)C)cc1`, the AC50 was 12.1 µM (active) in test [1]; 50 µM (active) in test [2]; 74.4 µM (active) in test [3]; 4.22 µM (active) in test [4]; 81.7 µM (active) in test [9]; 50 µM (active) in test [11]. Further, the result (with CYP3A5 (gene 1577); in test [5]; in test [6]; in test [7]; in test [8]; in test [10]) was inactive. Also, the compound was classed as inactive (with HGF (gene 3082); in test [12]; in test [13]; in test [14]; in test [15]; in test [16]). Also, the compound was called inactive in [17].
